This passage reports PBM binding z-score results from the supplement of paper PMC6555819.

For this experiment, the system named is VDR homodimer (NR concentration 270 nM). Description: PBM binding z-score (relative to random genomic background probes); higher = stronger binding; sequences stand for … in GC…GCGATTGACAGCGTAGAATGAAGG
The method in brief:
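For binding z-scores, the reference was random background probes on custom Agilent 4×180K protein-binding microarrays. These arrays were incubated 1 h with ligand-free nuclear receptor dimers in PBS pH 7.4, 2% milk, 0.02% Triton X-100, 1 mM DTT, 0.2 mg/mL BSA and 0.4 mg/ml salmon testes DNA. Fluorescence was scanned after antibody detection of each partner (one per run) and regression-normalized.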
CTCGAAAGGTCGGTTGAGGTGAGAATACGGATAA came in with a PBM binding z-score of 0.742. Sequence TCTGCTAGGTCAGCTGGTCAGCTAACGAGCTGCC registered a PBM binding z-score of -1.3.

With GCTTGTAGATCATGGTTAAGAAAGACTAAGCTAA, the PBM binding z-score was -0.385.

As to TCTGCTAGGTCAGTTTGTCAGCTAACGAGCTGCC, the PBM binding z-score was -0.975. As to TCATATAGGTAAATGCTAGTTGAAAGTCCGATCT, the PBM binding z-score was 0.45. In turn, TCTCGGAGGACACGTAAGGTCAGAGCTCGACATC returned a PBM binding z-score of 1.25.

ATGTCTAGGTAAAGATAGTTCAGTGAATGCAAAT had a PBM binding z-score of 0.431. For TATACAGGGTCAAAGTCCAGAGTACGAATGTCGA the value was 4.02; for GGAACCAGGGCAAGTTGATAGCAGAGTTTGATGG, 0.898; for CCTAGCAGGCCAGGGTCACTGAAGCATTTCGCTT, 1.19. For CGTCCAAGGTCAATGCTAGGACAGTGAAAGCATT the value was 2.24. With CCTACTGGGCCATTCATAGGTCATTGATCATATG the figure was 0.415; with CGAACTAGGTGATCCAGGACAGTGAATACATTGA, 0.0681.

With ACTAGCAGGTCAAGTTTGGGTCACTCAAACAAAG, the PBM binding z-score was 2.13. For the sequence TCTCGTAGATCAAGCAGGTTAAGAAAGCCTGAGT, the PBM binding z-score is -0.12. GCTGCTAGGTCAGTTTGGTCAGCTAACGGGTACG came in with a PBM binding z-score of 0.564. For CCTACTGGGCCATCAGATCATTGATATCAACGTT the value was 0.0449. In the case of CCGAGTGGGGCAGAAAGGTTACCATACCATCCGG, the PBM binding z-score was determined as 0.0724. AGTCAAAGTTCACTAGGTAACCTAAGATTCAGCT had a PBM binding z-score of 4.29. Take TCTAGCAGGCCCGAGGGTCACTCAAGAGGTACGG: the PBM binding z-score was determined as 0.268.

With TCGACTAGGTTACCAATGGGGCATTCAGCTTTCT, the PBM binding z-score was -0.0453. The sequence GCGACTGGGGCATCAGCAGGTTAGCATAACTTAA displayed a PBM binding z-score of -0.612.
